Inconclusive results are not listed. Calls of active or inactive are those of the source. How the source made its calls, unless noted: active means hit-call score of the fitted dose curve at least 0.9, where 1 is the maximum; inconclusive means response in the unintended direction; inactive means score below 0.9.

This passage reports outcome and AC50 results from PubChem BioAssay (EPA / NIEHS).

The nature of experiment [1]: Tanguay_ZF_120hpf_SWIM_legacy: (Legacy) Oregon State University Tanguay Lab 120 Hour Post-fertilization zebrafish Assay for Swim Bladder Malformation (AID 2283654).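 Further: swim bladder malformation in each larva scored yes or no under brightfield.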 The method, boiled down:
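Embryos lacking chorions were exposed individually and statically to test chemical from 6 to 120 hpf at 28C, with 0.64% DMSO as vehicle. At 120 hpf, swim bladder malformation was recorded as present or absent by brightfield microscopy.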

A short description of experiment [2]: Tanguay_ZF_120hpf_TRUN_legacy: (Legacy) Oregon State University Tanguay Lab 120 Hour Post-fertilization zebrafish Assay for Truncated Body (AID 2283655). In short, it runs like this: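 Tropical 5D wild-type embryos, dechorionated with pronase at 4 hpf, were placed singly in wells at 6 hpf and statically exposed at 28C until 120 hpf, final DMSO 0.64%. Truncated body was scored present/absent by brightfield microscopy.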

Read-out in experiment [3]: ABC Transporter (ABCB1), ABCB1 (gene 5243)
The experiment can be described thus: CLD_ABCB1_6hr: CellzDirect (CLD) Gene Expression Assay for ABC Transporter (ABCB1) at 6 hours (AID 2283659).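 Further: hits raise ABCB1 transcript above the DMSO vehicle baseline.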 In short, it runs like this:
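Primary human hepatocytes (two donor preparations) dosed daily for two days with chemicals at multiple concentrations, 0.2% DMSO vehicle; harvested 6 h post-dose. ABCB1 mRNA induction quantified by qNPA chemiluminescence; gain-of-signal fitted versus DMSO.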

Experiment [4] in a line: Tanguay_ZF_120hpf_TR_legacy: (Legacy) Oregon State University Tanguay Lab 120 Hour Post-fertilization zebrafish Assay for Touch Response (AID 2283667). In short, it runs like this: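 5D WT embryos; static exposure to 120 hpf, 28C, sealed/dark; DMSO 0.64% v/v final. TR scored present/absent; dead embryos excluded. Pos ctrl 5uM trimethyltin chloride.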
Read-out in experiment [5]: sulfotransferase (SULT2A), SULT2A1 (gene 6822)
The experiment can be described thus: CLD_SULT2A_6hr: CellzDirect (CLD) Gene Expression Assay for sulfotransferase (SULT2A) at 6 hours (AID 2283669).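 Further: hits raise transcript level above the DMSO vehicle baseline.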 In short, it runs like this:
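Primary human hepatocytes from two donor preparations were dosed daily with chemicals or 0.2% DMSO and harvested at 6 h. Transcript induction read by qNPA chemiluminescence, fitted for gain of signal relative to DMSO; morphology-based cytotoxicity annotated.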

Read-out in experiment [6]: ABC Transporter (ABCB11), ABCB11 (gene 8647)
The experiment can be described thus: CLD_ABCB11_6hr: CellzDirect (CLD) Gene Expression Assay for ABC Transporter (ABCB11) at 6 hours (AID 2283675).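 Further: hits raise ABCB11 mRNA level so AC50 marks induction.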 The method, boiled down: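 Human primary hepatocytes (two donor preparations) given fresh chemical daily at multiple concentrations, vehicle 0.2% DMSO. ABCB11 mRNA induction measured 6 h after dosing by qNPA chemiluminescence versus DMSO; cytotoxicity annotated from morphology.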

Read-out in experiment [7]: Broad substrate specificity ATP-binding cassette transporter ABCG2 (Homo sapiens) (UniProt Q9UNQ0)
The experiment can be described thus: CLD_ABCG2_6hr: CellzDirect (CLD) Gene Expression Assay for ABC Transporter (ABCG2) at 6 hours (AID 2283660). The method, boiled down:
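Primary human hepatocytes dosed daily with chemicals at multiple concentrations (0.2% DMSO vehicle), harvested 6 h after dosing. ABCG2 mRNA induction read by quantitative nuclease protection assay (qNPA) chemiluminescence; gain of signal fitted against DMSO baseline.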

Read-out in experiment [8]: xenobiotic metabolism (CYP1A1), CYP1A1 (gene 1543)
The experiment can be described thus: CLD_CYP1A1_6hr: CellzDirect (CLD) Gene Expression Assay for xenobiotic metabolism (CYP1A1) at 6 hours (AID 2283661).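 On AC50: potency for transcript induction above DMSO vehicle baseline.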 The method, boiled down:
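Primary human hepatocytes from two donors, compound versus 0.2% DMSO vehicle. CYP1A1 mRNA measured 6 h after dosing by quantitative nuclease protection assay with chemiluminescent read-out; induction fitted relative to DMSO, cytotoxicity flagged by microscopy.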

Experiment [9] deals with Thyroperoxidase (TPO), gene 54314. The experiment can be described thus: CCTE_Simmons_AUR_rTPO: CCTE's Amplex UltraRed Assay for Thyroperoxidase (TPO) Inhibition, Simmons Lab (AID 2283662).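 Further: potency for loss of signal meaning inhibition of peroxidase activity.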 The method, boiled down:
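Rat thyroid microsomes (5 ug protein) were incubated with test compound (8 concentrations, 5 nM–87.5 uM final, 0.5% DMSO), 25 uM Amplex UltraRed and 300 uM H2O2 in 200 mM phosphate buffer for 30 min at 37C in the dark; fluorescence read at 544/590 nm.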

Experiment [10] in a line: CCTE_Simmons_CellTiterGLO_HEK293T: Viability Assessment in CCTE's Assays for Thyroperoxidase (TPO) Inhibition, Simmons Lab (AID 2283665).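 On AC50: cells exposed to compound for 24 h before readout; actives reduce ATP signal below DMSO vehicle meaning cytotoxicity.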 The method, boiled down:
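Cytotoxicity counter-screen: human HEK293T cells in low-serum (1% FBS) medium receive test chemical, 5 nM to 87.5 uM final, for 24 h; ATP is quantified by luciferase luminescence.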

Read-out in experiment [11]: glucuronosyltransferase (UGT1A1), UGT1A1 (gene 54658)
The experiment can be described thus: CLD_UGT1A1_6hr: CellzDirect (CLD) Gene Expression Assay for glucuronosyltransferase (UGT1A1) at 6 hours (AID 2283672). The method, boiled down:
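Primary human hepatocytes from two donor preparations, dosed with fresh solutions in 0.2% DMSO, harvested at 6 h. UGT1A1 mRNA measured by qNPA chemiluminescence; induction fitted upward versus DMSO.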

Experiment [12] is described as follows: Tanguay_ZF_120hpf_NC_legacy: (Legacy) Oregon State University Tanguay Lab 120 Hour Post-fertilization zebrafish Assay for Notochord and Tail Malformation (AID 2283656). The method, boiled down: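 Dechorionated 5D zebrafish, 1/well from 6 hpf; static exposure to 120 hpf, 28C, sealed, dark; final DMSO 0.64% v/v. NC scored binary (present/absent); dead embryos not scored. Fit vs DMSO baseline, gain direction.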

Read-out in experiment [13]: ABC Transporter (ABCB11), ABCB11 (gene 8647)
The experiment can be described thus: CLD_ABCB11_24hr: CellzDirect (CLD) Gene Expression Assay for ABC Transporter (ABCB11) at 24 hours (AID 2283674; active means hit-call score of the fitted dose curve at least 0.9, where 1 is the maximum; inactive means score below 0.9). In short, it runs like this: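 Primary human hepatocytes were dosed daily for two days, with 0.2% DMSO vehicle. ABCB11 mRNA induction was measured at 24 hours by quantitative nuclease protection assay with chemiluminescence. Gain of signal was fitted relative to DMSO.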

Read-out in experiment [14]: xenobiotic metabolism (CYP1A1), CYP1A1 (gene 1543)
The experiment can be described thus: CLD_CYP1A1_24hr: CellzDirect (CLD) Gene Expression Assay for xenobiotic metabolism (CYP1A1) at 24 hours (AID 2283673). In short, it runs like this: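 Primary human hepatocytes dosed daily with fresh solutions in 0.2% DMSO vehicle. mRNA measured at 24 h by quantitative nuclease protection assay with chemiluminescence; gain-of-signal fit versus DMSO, with morphology-based cytotoxicity flags.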

Read-out in experiment [15]: xenobiotic metabolism (CYP1A2), CYP1A2 (gene 1544)
The experiment can be described thus: CLD_CYP1A2_6hr: CellzDirect (CLD) Gene Expression Assay for xenobiotic metabolism (CYP1A2) at 6 hours (AID 2283663).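 Further: potency is for induction meaning a rise in mRNA above DMSO.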 In short, it runs like this: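 Primary human hepatocytes from two donor preparations, dosed daily with multiple concentrations in 0.2% DMSO and harvested at 6 h. CYP1A2 mRNA induction measured by chemiluminescent qNPA, gain of signal fitted against DMSO; cytotoxicity flagged morphologically.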

Sequence of Broad substrate specificity ATP-binding cassette transporter ABCG2 (Homo sapiens) (Q9UNQ0 whole entry, looked up): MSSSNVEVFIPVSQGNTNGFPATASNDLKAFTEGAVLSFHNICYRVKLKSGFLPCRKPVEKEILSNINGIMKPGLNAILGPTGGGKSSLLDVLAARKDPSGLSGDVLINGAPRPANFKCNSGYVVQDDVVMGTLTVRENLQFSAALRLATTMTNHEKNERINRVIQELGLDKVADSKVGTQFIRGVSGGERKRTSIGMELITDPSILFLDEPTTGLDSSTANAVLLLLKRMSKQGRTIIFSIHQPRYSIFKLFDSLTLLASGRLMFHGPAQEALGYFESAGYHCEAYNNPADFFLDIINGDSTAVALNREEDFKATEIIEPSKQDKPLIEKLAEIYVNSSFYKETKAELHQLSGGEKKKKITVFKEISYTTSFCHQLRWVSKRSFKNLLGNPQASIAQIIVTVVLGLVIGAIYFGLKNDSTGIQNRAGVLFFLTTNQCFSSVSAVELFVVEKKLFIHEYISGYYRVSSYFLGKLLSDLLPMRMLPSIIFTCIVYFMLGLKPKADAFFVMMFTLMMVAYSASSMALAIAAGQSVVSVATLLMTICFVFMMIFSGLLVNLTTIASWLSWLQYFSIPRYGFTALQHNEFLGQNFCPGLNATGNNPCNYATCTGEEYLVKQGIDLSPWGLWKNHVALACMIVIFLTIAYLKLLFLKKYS

For `O=C(Nc1ccccc1-c1ccc(Cl)cc1)c1cccnc1Cl`, the call in experiment [1], in experiment [2], in experiment [3], in experiment [4], in [5] and in [6] was inactive.
As to `C=CCOC(=O)C(C)(C)OC(=O)c1cc(-n2c(=O)cc(C(F)(F)F)n(C)c2=O)ccc1Cl`, the result in experiment [2], in [3], in experiment [7], in experiment [8], in experiment [5] and in experiment [6] was inactive.
`Cc1cc(C)nc(Nc2ccccc2)n1`: the compound was classed as inactive in [1], in [2] and in experiment [4].
As to `CCN(CC)c1nc(C)cc(OP(=S)(OC)OC)n1`, the result in experiment [1], in experiment [2], in experiment [4] and in experiment [11] was inactive. Besides, the AC50 in [9] is 19.1 µM (active); in experiment [10] it was 53.8 µM (active).
Regarding `CC(C)C1(C)N=C(c2ncccc2C(=O)O)NC1=O` (centres undefined), the result in experiment [2], in [12], in [3], in experiment [7], in [4] and in experiment [13] was inactive.
Take `CCSC(=O)N1CCCCCC1`: the call in [1], in experiment [2], in experiment [3] and in [14] was inactive.
`CC(C)=CC1C(C(=O)OCc2coc(Cc3ccccc3)c2)C1(C)C` (centres undefined): the call in experiment [1], in experiment [3], in experiment [4] and in experiment [6] was inactive. For the same compound, the AC50 in [9] is 26.8 µM (active); in [10], 32.7 µM (active).
As to `COP(=S)(OC)SCn1nnc2ccccc2c1=O`, the outcome in experiment [1], in experiment [3], in [7], in experiment [4], in [13] and in experiment [6] was inactive. Also, the values for the AC50 in experiment [9], in [10] and in [14] were 6.68 µM (active), 53.8 µM (active) and 3.65 µM (active), respectively.
Take `OC(c1ccc(Cl)cc1)(c1ccc(Cl)cc1)C(Cl)(Cl)Cl`: the compound was classed as inactive in experiment [1], in experiment [3], in experiment [7], in experiment [4], in experiment [13] and in [6]. In addition, the AC50 was 43.8 µM (active) in experiment [9] and 6.74 µM (active) in [10].
For `COC(=O)c1c(C(F)F)nc(C(F)(F)F)c(C2=NCCS2)c1CC(C)C`, the compound was called inactive in experiment [1], in experiment [2], in [3] and in experiment [13]. In experiment [8], the AC50 is 1.91 µM (active).
For the compound `CSC(=O)c1c(C(F)F)nc(C(F)(F)F)c(C(=O)SC)c1CC(C)C`, the compound was called inactive in experiment [1], in [2], in experiment [4] and in [6]. Moreover, the AC50 in experiment [14] is 4.78 µM (active).
`COCC(=O)N(c1c(C)cccc1C)C(C)C(=O)OC` (centres undefined): the compound was called inactive in experiment [1], in [2], in experiment [3], in experiment [4], in experiment [11] and in experiment [13].
As to `COC(=O)N(C(=O)N1CO[C@@]2(C(=O)OC)Cc3cc(Cl)ccc3C2=N1)c1ccc(OC(F)(F)F)cc1`, the outcome in experiment [1], in experiment [12], in [3], in [4], in [5] and in [6] was inactive.
With `CN/C(=N\[N+](=O)[O-])NCc1cnc(Cl)s1`, the compound was classed as inactive in experiment [1], in experiment [2] and in experiment [4].
On to `Nc1c(Cl)c(F)nc(OCC(=O)O)c1Cl`, for which the call in experiment [2], in experiment [3], in [7], in experiment [4], in [14] and in experiment [6] was inactive.
On to `COC(=O)NC(=S)Nc1ccccc1NC(=S)NC(=O)OC`, for which the call in experiment [1], in [2], in [10] and in [4] was inactive. The AC50 in experiment [8] was 5.11 µM (active); in [9] it was 22.2 µM (active); in experiment [14] it was 15.1 µM (active).
Take `COc1cc(Cl)c(OC)cc1Cl`: the compound was called inactive in experiment [1], in experiment [12], in experiment [3], in experiment [7], in [4] and in experiment [6].
With `CNC(=O)N(C)c1nnc(C(C)(C)C)s1`, the compound was called inactive in experiment [1], in [2], in experiment [3], in [4] and in experiment [14].
For the compound `Nc1cnn(-c2ccccc2)c(=O)c1Cl`, the result in experiment [1], in [2], in experiment [7], in experiment [4] and in experiment [5] was inactive. Moreover, the AC50 in experiment [15] is 9.27 µM (active).
On to `Cn1c(-c2ccccc2)cc(-c2ccccc2)[n+]1C`, for which the compound was called inactive in experiment [1], in [2], in experiment [3], in experiment [4] and in experiment [5].
On to `CCCCOCN(C(=O)CCl)c1c(CC)cccc1CC`, for which the compound was classed as inactive in experiment [2], in [7], in [4] and in experiment [13]. The half-maximal activity concentration (AC50) in [8] is 5.21 µM (active); in experiment [14], 6.4 µM (active).
As for `CCNC(=O)NC(=O)C(C#N)=NOC`, the AC50 in experiment [1] is 53.2 µM (active); in experiment [9] it was 41.2 µM (active). In addition, the result in [2], in experiment [8], in experiment [4], in experiment [11] and in [13] was inactive.
Regarding `CC(C)NC(=O)N1CC(=O)N(c2cc(Cl)cc(Cl)c2)C1=O`, the call in experiment [1], in experiment [3], in [7], in experiment [4], in experiment [11] and in experiment [13] was inactive. In experiment [8], the AC50 is 8.11 µM (active).

The AC50 is the midpoint of the concentration-response curve, whichever way the signal moves.
